# Results taken from the supplement of paper PMC6607015.
# Counter-ions that a name gives are not always drawn.
# Columns and labels:
# Details in all cases: compound concentration in added solution (µM; 5 µl added to 20 µl cells): 10; 18 h
# A431 [1] = assay: LBPA endosome anti-LBPA integrated intensity (sum per cell), Z-score; higher = more LBPA staining
# Method in brief: (§1)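 The data are Z-scores, normalised in AcuityXpress, of integrated LBPA or filipin intensity in each cell, either whole-cell or restricted to LBPA endosomes. HeLa MZ or A431 cells, 3,500 per well in 20 µl, were seeded onto 5 µl of 10 µM compound solution in duplicate 384-well plates and incubated 18 h. Fixed cells were stained and imaged, with intensities extracted by MetaXpress segmentation.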
# HeLa MZ [2] = assay: as above
# Method in brief: as §1
# A431 [3] = assay: whole-cell filipin (free cholesterol) integrated intensity, Z-score; higher = more cholesterol staining
# Method in brief: as §1
# HeLa MZ [4] = assay: as above
# Method in brief: as §1
# A431 [5] = assay: filipin (cholesterol) integrated intensity within LBPA endosomes, Z-score; higher = more cholesterol in LBPA endosomes
# Method in brief: as §1
# HeLa MZ [6] = assay: as above
# Method in brief: as §1
Structure (SMILES),LBPA endosome anti-LBPA integrated intensity (z-score) (A431 [1]),LBPA endosome anti-LBPA integrated intensity (z-score) (HeLa MZ [2]),whole-cell filipin (z-score) (A431 [3]),whole-cell filipin (z-score) (HeLa MZ [4]),filipin (z-score) (A431 [5]),filipin (z-score) (HeLa MZ [6])
Cc1c(OCC(F)(F)F)ccnc1C[S+]([O-])c1nc2ccccc2[nH]1 (configuration not stated) [Lansoprazole],-0.504,0.142,0.199,0.176,-0.31,-0.222
Nc1c2c(nc3ccccc13)CCCC2 [Tacrine hydrochloride],0.535,0.705,-0.59,0.0516,0.0216,0.583
CC(N)CCCC(C)(C)O (configuration not stated) [Heptaminol hydrochloride],-0.451,-1.1,-0.647,-0.285,-0.442,-0.477
NC(=O)NC1NC(=O)NC1=O (configuration not stated) [Allantoin],-0.71,-1.01,-1.02,-0.573,-0.456,-0.604
Nc1ccc(C(=O)O)c(O)c1 [4-aminosalicylic acid],-0.488,-0.439,-0.159,-0.434,-0.444,-0.569
CCCOc1cc(N)ccc1C(=O)OCCN(CC)CC [Propoxycaine hydrochloride],0.303,1.24,0.398,0.62,-0.0905,0.287
CCSc1ccc2c(c1)N(CCCN1CCN(C)CC1)c1ccccc1S2 [Thiethylperazine dimalate],3.37,1.8,-0.311,-0.392,1.25,1.79
O=C1Cc2cc(CCN3CCN(c4nsc5ccccc45)CC3)c(Cl)cc2N1 [Ziprasidone  Hydrochloride],1.04,1.09,0.285,0.974,0.571,1.31
CS(=O)(=O)c1ccc([C@@H](O)[C@@H](CO)NC(=O)C(Cl)Cl)cc1 [Thiamphenicol],-0.461,-0.533,-0.551,-0.526,-0.439,-0.625
Fc1ccc(C(c2ccc(F)cc2)N2CCN(C/C=C/c3ccccc3)CC2)cc1 [Flunarizine dihydrochloride],0.53,-0.311,0.301,-0.958,0.627,0.163
CC(C(=O)O)c1ccc(N2Cc3ccccc3C2=O)cc1 (configuration not stated) [Indoprofen],-0.353,0.541,-0.0864,0.103,-0.445,-0.482
CC[N+](C)(C)Cc1ccccc1Br [Bretylium tosylate],-0.568,-0.254,-0.37,-0.522,-0.5,-0.561
N=C(N)N/N=C/c1c(Cl)cccc1Cl [Guanabenz acetate],2.17,0.543,1.23,-0.116,1.62,0.458
CC(=O)Oc1cc(C(C)C)c(OCCN(C)C)cc1C [Moxisylyte hydrochoride],-0.364,-0.0871,-0.91,-1.03,-0.482,-0.452
CC(C)(C)NCC(O)c1ccc(O)c(CO)c1 (configuration not stated) [Salbutamol],-0.288,-0.311,0.022,-0.307,-0.535,-0.499
Cc1onc(-c2ccccc2)c1C(=O)N[C@@H]1C(=O)N2[C@@H]1SC(C)(C)[C@@H]2C(=O)O [Oxacillin sodium],-0.391,0.32,-0.277,-0.0335,-0.382,-0.445
CCn1cc(C(=O)O)c(=O)c2cc(F)c(N3CCNC(C)C3)c(F)c21 (configuration not stated) [Lomefloxacin hydrochloride],-0.676,-1.53,-1.2,-0.837,-0.597,-0.65
CCCCNc1ccc(C(=O)OCCN(C)C)cc1 [Tetraca? hydrochloride],-0.207,0.761,-0.403,-0.308,-0.238,0.182
COc1cc(N)c(Cl)cc1C(=O)NC1CCN(Cc2ccccc2)CC1 [Clebopride maleate],0.365,2.01,-0.171,0.217,0.0875,0.539
O=C(c1ccccc1)c1ccc2n1CCC2C(=O)O (configuration not stated) [Ketorolac tromethamine],-0.483,0.0549,-0.702,-0.443,-0.478,-0.538
CC[C@H]1OC(=O)C[C@@H](O)[C@H](C)[C@@H](O[C@@H]2O[C@H](C)[C@@H](O[C@H]3C[C@@](C)(O)[C@@H](O)[C@H](C)O3)[C@H](N(C)C)[C@H]2O)[C@@H](CC=O)C[C@@H](C)C(=O)/C=C/C(C)=C/[C@@H]1CO[C@@H]1O[C@H](C)[C@@H](O)[C@@H](OC)[C@H]1OC [Tylosin],-0.392,0.456,-0.334,-0.339,-0.399,-0.321
NC(=O)c1ncn([C@@H]2O[C@H](CO)[C@@H](O)[C@H]2O)n1 [Ribavirin],-0.391,-0.778,-0.377,-0.839,-0.376,-0.688
CN[C@@H]1[C@@H](O[C@H]2O[C@H](CO)[C@@H](N)[C@H](O)[C@H]2O)OC2C[C@@H](N)[C@@H](O[C@H]3[C@H](O)[C@@H](O)[C@H](N)C[C@@H]3N)OC2[C@@H]1O (some centres not stated) [Apramycin],-0.469,-0.358,-0.077,-0.329,-0.402,-0.523
NS(=O)(=O)c1cc2c(cc1Cl)NC(C(Cl)Cl)NS2(=O)=O (configuration not stated) [Trichlormethiazide],-0.262,0.0655,-0.129,-0.0923,-0.393,-0.381

Structure (SMILES),LBPA endosome anti-LBPA integrated intensity (z-score) (A431 [1]),LBPA endosome anti-LBPA integrated intensity (z-score) (HeLa MZ [2]),whole-cell filipin (z-score) (A431 [3]),whole-cell filipin (z-score) (HeLa MZ [4]),filipin (z-score) (A431 [5]),filipin (z-score) (HeLa MZ [6])
CCn1cc(C(=O)O)c(=O)c2cnc(N3CCNCC3)nc21 [Pipemidic acid],-0.522,0.188,-0.242,0.338,-0.361,-0.281
CCc1c(C)[nH]c2c1C(=O)C(CN1CCOCC1)CC2 (configuration not stated) [Molindone hydrochloride],-0.564,-0.568,-0.123,-0.707,-0.506,-0.344
COC(=O)[C@H]1[C@H]2C[C@@H]3c4[nH]c5cc(OC)ccc5c4CCN3C[C@H]2C[C@@H](OC(=O)c2cc(OC)c(OC)c(OC)c2)[C@@H]1OC [Reserpine],3.11,2.24,2.19,1.75,2.34,1.96
Cc1cccc(C)c1OCC(C)N (configuration not stated) [Mexiletine hydrochloride],-0.572,-0.935,-0.883,-0.901,-0.495,-0.576
CCOc1ccc2ccccc2c1C(=O)N[C@@H]1C(=O)N2[C@@H]1SC(C)(C)[C@@H]2C(=O)O [Nafcillin sodium salt monohydrate],-0.558,-0.117,-0.348,-0.195,-0.443,-0.476
CC(C)Cc1ccc([C@H](C)C(=O)O)cc1 [S-(+)-ibuprofen],-0.498,-0.256,-0.555,-0.301,-0.443,-0.51
COc1ccccc1N1CCN(CC(O)COc2cccc3ccccc23)CC1 (configuration not stated) [Naftopidil dihydrochloride],0.776,1.7,0.857,0.537,0.575,0.742
CC[C@H](C)C(=O)O[C@H]1C[C@H](O)C=C2C=C[C@H](C)[C@H](CC[C@@H](O)C[C@@H](O)CC(=O)O)[C@H]21 [Pravastatin],1.48,0.0503,-0.289,-0.634,0.0167,-0.441
O=C1CCc2cc(OCCCCc3nnnn3C3CCCCC3)ccc2N1 [Cilostazol],-0.386,-0.0616,-0.68,-0.703,-0.49,-0.5
CC[C@H]1OC(=O)[C@H](C)[C@@H](O[C@H]2C[C@@](C)(OC)[C@@H](O)[C@H](C)O2)[C@H](C)[C@@H](O[C@@H]2O[C@H](C)C[C@H](N(C)C)[C@H]2O)[C@](C)(O)C[C@@H](C)[C@@H]2N[C@@H](COCCOC)O[C@H]([C@H]2C)[C@]1(C)O [Dirithromycin],-0.436,-0.0354,-0.786,-0.252,-0.507,-0.38
CCn1cc(C(=O)O)c(=O)c2ccc(C)nc21 [Nalidixic acid sodium salt],-0.59,-0.884,-0.346,-0.298,-0.467,-0.567
NC1CCN(c2nc3c(cc2F)c(=O)c(C(=O)O)cn3-c2ccc(F)cc2F)C1 (configuration not stated) [Tosufloxacin hydrochloride],-0.551,-1.59,-0.466,-1.51,-0.679,-0.966
COc1ccccc1N1CCN(CCCNc2cc(=O)n(C)c(=O)n2C)CC1 [Urapidil hydrochloride],-0.297,0.724,-0.315,0.116,-0.29,-0.0207
Nc1ccccc1S(N)(=O)=O [2-Aminobenzenesulfonamide],-0.461,-0.0157,-0.474,-0.217,-0.417,-0.589
CN1C(C(=O)Nc2ccccn2)=C(O)c2ccccc2S1(=O)=O [Piroxicam],-0.541,-0.331,-0.896,-1.08,-0.561,-0.694
CCOC(=O)Nc1ccc2c(c1)N(C(=O)CCN1CCOCC1)c1ccccc1S2 [Moricizine hydrochloride],-0.59,0.328,-0.0401,0.0759,-0.436,0.233
NC(N)=Nc1nc(CSCC/C(N)=N/S(N)(=O)=O)cs1 [Famotidine],-0.5,-0.604,-0.838,-0.898,-0.447,-0.623
NCCc1cc[nH]n1 [Betazole hydrochloride],-0.528,0.0261,-0.472,-0.657,-0.476,-0.51
NS(=O)(=O)c1cc(Cl)c(Cl)c(S(N)(=O)=O)c1 [Dichlorphenamide],-0.34,-0.217,-0.00386,0.196,-0.409,-0.301
C[C@]12CCC(=O)C=C1CC[C@@H]1[C@@H]2[C@@H](O)C[C@@]2(C)[C@H]1CC[C@]2(O)C(=O)CO [Hydrocortisone base],-0.41,-0.249,-0.675,-0.6,-0.327,-0.44
CCC(NC(C)C)C(O)c1ccc(O)c(O)c1 (configuration not stated) [Isoetharine mesylate salt],-0.174,0.0426,0.269,-0.32,-0.45,-0.32
Cc1ccc(NC(=O)c2ccc(CN3CCN(C)CC3)cc2)cc1Nc1nccc(-c2cccnc2)n1 [Imatinib],3.97,1.01,2.96,3.48,4.02,3.74
CC(=O)OCC(=O)[C@@]12OC3(CCCC3)O[C@@H]1C[C@H]1[C@@H]3CCC4=CC(=O)C=C[C@]4(C)[C@@]3(F)[C@@H](O)C[C@@]12C [Amcinonide],-0.0445,0.215,0.476,0.977,-0.0127,0.16
